In PubChem BioAssay:
Calls of active or inactive are those of the source. Unless noted, the rule behind the calls is not given here.

Columns and labels:
[1] = resazurin metabolic signal in HepG2 cells – cell-based, resazurin fluorescence, 24 h, PK04 Diversity Set, profiling panel (AID 1172); conditions: HepG2 viability, higher = more signal
[2] = budding yeast growth changes without added modifier – OD600, strain BY4716, 24 h, basal condition, primary screen (AID 1173); conditions: S. cerevisiae BY4716 growth, OD600, 24 h; higher = more signal, called active from +8 up or from −8 down
[3] = viability profiling in MM1S myeloma cells – cell-based, resazurin fluorescence, basal, 24 h, PK04 Diversity Set, profiling panel (AID 1174); conditions: higher = more signal, called active from +8 up or from −8 down;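 note: MM1S multiple myeloma cell line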
[4] = molecular target: Dihydroorotate dehydrogenase (quinone), mitochondrial (Plasmodium falciparum (isolate 3D7)) (UniProt Q08210); experiment: inhibition of P. falciparum DHODH – biochemical, C-terminal His tag, absorbance 600 nm, primary screen (AID 1175); conditions: PfDHODH enzyme, DCIP absorbance 600 nm; higher = more signal, called active from +8 up or from −8 down;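 note: recombinant parasite enzyme with a five histidine tag at its C terminus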
[5] = inhibition of PAO1 biofilm formation – strain PAO1, LB-PBS medium, absorbance 600 nm, primary screen (AID 1176); conditions: P. aeruginosa PAO1 growth/biofilm, A600, 12 h; higher = more signal
[6] = growth modulation of vineyard yeast isolate – strain RM11-1a, OD600, basal, 24 h, primary screen (AID 1177);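 note: cultures grown under basal conditions with no added stressor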; conditions: S. cerevisiae RM11-1a growth, OD600, 24 h; higher = more signal, called active from +8 up or from −8 down
[7] = growth of efflux-deficient E. coli DRC39 – strain DRC39, OD650, 24 h, E. coli filamentation inducers, primary screen (AID 1178);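 note: growth measured as culture turbidity by optical density at 650 nm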; conditions: E. coli DRC39 acrAB, higher = more signal, called active from +8 up or from −8 down
[8] = growth of efflux-deficient E. coli DRC39 – strain DRC39, OD650, 48 h, E. coli filamentation inducers, primary screen (AID 1179);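 note: screen aims at cell division blockers that make cells filament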; conditions: E. coli DRC39 delta-acrAB growth, higher = more signal, called active from +8 up or from −8 down
[9] = viability profiling in RPMI8226 myeloma cells – cell-based, resazurin fluorescence, basal, 24 h, PK04 Diversity Set, profiling panel (AID 1180); conditions: higher = more signal;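 note: RPMI8826 multiple myeloma cell line at 5000 cells per well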
[10] = molecular target: E3 ubiquitin-protein ligase XIAP (Homo sapiens) (UniProt P98170); experiment: small molecules binding XIAP protein – biophysical, small-molecule microarray, fluorescence 635 nm, primary screen (AID 1181); conditions: higher = more signal;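 note: score merges 667 nm emission and signal to noise over triplicate slides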
[11] = test system: XIP peptide (Xip251-270) binding; experiment: XIP fragment 251-270 binding compounds – biochemical, small-molecule microarray, fluorescence 635/667 nm, 0.1 µg/mL protein, primary screen (AID 1182); conditions: fluorescent protein binding, 635 nm, higher = more signal, called active from +8 up or from −8 down
XIP peptide (Xip251-270) = experiment: compounds binding XIP fragment 251-270 – biochemical, small-molecule microarray, fluorescence 635/667 nm, 0.5 µg/mL protein, primary screen (AID 1183); conditions: fluorescence 635 nm, higher = more signal
[12] = blood-stage malaria parasite viability loss – strain 3D7, DAPI fluorescence, 100 nL, primary screen (AID 1184);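 note: parasites grown inside human red blood cells in medium with human serum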; conditions: P. falciparum 3D7 growth, 3 d, higher = more signal
[13] = molecular target: Homeobox protein Hox-A13 (Mus musculus) (UniProt Q62424); experiment: disruptors of Hoxa13 oligonucleotide interaction – biochemical, fluorescence polarization, labeled oligonucleotide, primary screen (AID 1185); conditions: Hoxa13:DNA binding, 15 min, higher = more signal, called active from +8 up or from −8 down
[14] = blockers of DNA damage checkpoint Chk1 activation – imaging, HeLa, hydroxyurea, phospho-Chk1 antibody, percent positive cells, primary screen (AID 1186); conditions: hydroxyurea-induced phospho-Chk1 immunofluorescence imaging, higher = more signal
[15] = blockers of DNA damage checkpoint Chk1 activation – imaging, HeLa, hydroxyurea, phospho-Chk1 nuclear intensity, primary screen (AID 1187); conditions: hydroxyurea-induced phospho-Chk1 immunofluorescence imaging, higher = more signal

Homeobox protein Hox-A13 (Mus musculus), sequence (Q62424 whole entry, looked up): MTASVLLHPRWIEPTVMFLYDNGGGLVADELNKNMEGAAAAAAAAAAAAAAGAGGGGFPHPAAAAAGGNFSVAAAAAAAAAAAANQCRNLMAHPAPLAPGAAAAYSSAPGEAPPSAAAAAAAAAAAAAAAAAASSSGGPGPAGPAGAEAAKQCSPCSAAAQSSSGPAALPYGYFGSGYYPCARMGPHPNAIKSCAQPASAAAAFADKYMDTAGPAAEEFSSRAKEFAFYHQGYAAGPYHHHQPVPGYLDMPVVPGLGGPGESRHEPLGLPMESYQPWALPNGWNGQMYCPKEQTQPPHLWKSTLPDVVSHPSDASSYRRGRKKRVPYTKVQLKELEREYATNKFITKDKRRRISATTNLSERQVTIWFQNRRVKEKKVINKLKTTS
Dihydroorotate dehydrogenase (quinone), mitochondrial (Plasmodium falciparum (isolate 3D7)), sequence (Q08210 whole entry, looked up): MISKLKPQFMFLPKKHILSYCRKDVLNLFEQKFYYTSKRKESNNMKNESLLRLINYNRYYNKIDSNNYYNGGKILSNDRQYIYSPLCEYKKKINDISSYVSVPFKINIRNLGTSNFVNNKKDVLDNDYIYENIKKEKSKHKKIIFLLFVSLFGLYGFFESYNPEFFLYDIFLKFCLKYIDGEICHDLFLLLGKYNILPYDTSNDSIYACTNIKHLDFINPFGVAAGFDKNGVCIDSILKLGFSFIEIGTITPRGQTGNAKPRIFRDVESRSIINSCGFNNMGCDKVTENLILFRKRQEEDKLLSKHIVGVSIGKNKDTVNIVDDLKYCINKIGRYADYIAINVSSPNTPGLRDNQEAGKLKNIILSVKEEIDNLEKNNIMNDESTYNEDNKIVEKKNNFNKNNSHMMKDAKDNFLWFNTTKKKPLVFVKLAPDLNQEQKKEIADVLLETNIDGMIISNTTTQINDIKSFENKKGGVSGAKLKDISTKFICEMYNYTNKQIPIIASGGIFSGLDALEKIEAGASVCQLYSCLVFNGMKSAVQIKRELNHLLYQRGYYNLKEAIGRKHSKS
E3 ubiquitin-protein ligase XIAP (Homo sapiens), sequence (P98170 whole entry, looked up, the tested form may be a part): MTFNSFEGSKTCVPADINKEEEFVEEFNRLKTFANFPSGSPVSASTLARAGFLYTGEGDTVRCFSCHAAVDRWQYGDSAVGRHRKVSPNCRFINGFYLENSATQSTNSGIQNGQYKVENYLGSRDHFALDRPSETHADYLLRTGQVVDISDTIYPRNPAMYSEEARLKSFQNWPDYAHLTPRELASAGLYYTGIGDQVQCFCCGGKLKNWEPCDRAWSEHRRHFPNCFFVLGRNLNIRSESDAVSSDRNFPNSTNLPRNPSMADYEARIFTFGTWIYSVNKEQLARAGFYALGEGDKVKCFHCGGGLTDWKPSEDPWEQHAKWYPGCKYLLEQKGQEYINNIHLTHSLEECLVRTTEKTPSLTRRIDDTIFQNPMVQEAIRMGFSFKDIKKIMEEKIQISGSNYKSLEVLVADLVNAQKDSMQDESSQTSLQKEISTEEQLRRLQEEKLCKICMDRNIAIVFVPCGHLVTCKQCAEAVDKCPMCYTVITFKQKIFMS

SMILES	z-score [1]	z-score [2]	z-score [3]	composite z-score [4]	z-score [5]	z-score [6]	z-score [7]	z-score [8]	z-score [9]	composite z-score [10]	composite z-score [11]	composite z-score (XIP peptide (Xip251-270))	z-score [12]	z-score [13]	z-score [14]	z-score [15]
COC(=O)[C@@]1(Cc2ccccc2)[C@H]2c3cc(C(=O)N4CCCC4)n(CCO)c3C[C@H]2CN1C(=O)c1ccccc1	0.445	0.192 (inactive)	-0.892 (inactive)	-1.2 (inactive)	0.259 (inactive)	-0.483 (inactive)	0.355 (inactive)	1.05 (inactive)	0.309	0.202	1.06 (inactive)	0.824	-1.29	-0.89 (inactive)	-0.536 (inactive)	-0.0989 (inactive)
CCOC(=O)C[C@H]1[C@H](OC(=O)c2ccc(C(=O)c3ccccc3)cc2)[C@@H](NC(=O)C2CCCCC2)c2cc(OCCCO)ccc2N1C(=O)Cc1ccc(OC)cc1	-0.531	-0.741 (inactive)	-0.28 (inactive)	-0.085 (inactive)	-0.346 (inactive)	-0.0363 (inactive)	-0.29 (inactive)	0.162 (inactive)	-0.353	-0.141	0.963 (inactive)	0.242	-1.12	-2.28 (inactive)	0.542 (inactive)	-0.129 (inactive)
[N-]=[N+]=NCc1ccccc1C[C@@]1(C(=O)NCCN2CCOCC2)N=C(c2ccc(OCCCO)cc2)O[C@@H]1c1ccccc1CN=[N+]=[N-]	-0.709	0.326 (inactive)	-0.982 (inactive)	1.06 (inactive)	1.13 (inactive)	1.15 (inactive)	0.585 (inactive)	0.239 (inactive)	-0.971	0.0905	0.607 (inactive)	0.743	-2.22	-11.2 (active)	0.243 (inactive)	0.693 (inactive)
COCCOC(=O)N1C(=O)[C@@]2(c3cc(C#CCCO)ccc31)[C@H](c1ccc(OCCO)cc1)N1[C@H](c3ccccc3)[C@H](c3ccccc3)OC(=O)[C@H]1[C@@H]2C(=O)N1CCc2cc(OC)c(OC)cc2C1	-0.398	1.28 (inactive)	-1.24 (inactive)	-1.02 (inactive)	1.64 (inactive)	3.35 (inactive)	0.154 (inactive)	0.554 (inactive)	0.908	-0.102	0.311 (inactive)	0.736	-1.87	2.71 (inactive)	-0.209 (inactive)	0.0256 (inactive)
CN(C)C(=O)[C@@]1(CCS(=O)(=O)c2ccccc2)N=C(c2ccc(OCCCO)cc2)O[C@H]1c1ccccc1CN=[N+]=[N-]	1.01	-1.19 (inactive)	0.958 (inactive)	0.307 (inactive)	-0.385 (inactive)	-0.791 (inactive)	1.13 (inactive)	0.802 (inactive)	0.251	-0.0381	1.41 (inactive)	0.653	-2.48	-5.32 (inactive)	-0.359 (inactive)	-0.243 (inactive)
NCCCCCCNC(=O)[C@H]1C[C@H]2C(=O)N3CCC[C@H]3C(=O)N2[C@H]1c1ccc(O)cc1	-0.541	-0.438 (inactive)	-0.431 (inactive)	-0.245 (inactive)	-0.0059 (inactive)	-1.09 (inactive)	0.0967 (inactive)	-0.676 (inactive)	-0.508	-0.223	-0.118 (inactive)	0.451	0.0311	-2.4 (inactive)	-0.0342 (inactive)	0.0369 (inactive)
CCOC(=O)C[C@H]1[C@H](OC(=O)Cc2ccc3c(c2)OCO3)[C@@H](NC(=O)c2ccccc2)c2cc(OCCCO)ccc2N1C(=O)c1ccc2ccccc2n1	-0.287	-1.02 (inactive)	0.426 (inactive)	-1.03 (inactive)	-0.0057 (inactive)	-1.68 (inactive)	0.907 (inactive)	0.88 (inactive)	0.121	-0.138	-0.263 (inactive)	-0.101	0.93	-3.68 (inactive)	-0.467 (inactive)	-0.259 (inactive)
O=C1C2C=CC(C(O)c3ccccn3)N(Nc3ccccc3)C2C(=O)N1c1ccccc1 (centres undefined)	0.458	-1.07 (inactive)	-0.702 (inactive)	1.06 (inactive)	0.35 (inactive)	0.565 (inactive)	-0.562 (inactive)	-0.225 (inactive)	0.16	0.109	0.099 (inactive)	0.116	-0.244	-1.65 (inactive)	-0.849 (inactive)	-0.791 (inactive)
COCCOC(=O)N1C(=O)[C@@]2(c3cc(C#Cc4ccc(OC)cc4)ccc31)[C@H](C(=O)N1CCc3cc(OC)c(OC)cc3C1)[C@H]1C(=O)O[C@H](c3ccccc3)[C@H](c3ccccc3)N1[C@@H]2c1ccc(O)cc1	-0.0637	1.12 (inactive)	-0.108 (inactive)	0.751 (inactive)	0.858 (inactive)	2.08 (inactive)	-0.145 (inactive)	0.26 (inactive)	0.0506	0.202	1.64 (inactive)	0.759	-1.65	-0.63 (inactive)	-0.241 (inactive)	-0.261 (inactive)
